# Laboratory results published in ChEMBL document CHEMBL3988442, “University of Dundee, Small-Polar-MMV Screening Library” (2021).
# Out of some 48,000 compounds screened, about 13,000 (27%) showed an effect of 50% or more. The list shows a part of the results.
# System: Wolbachia pipientis
# Experiment: Anti-Wolbachia Cell-Based Screen
# Assay type: functional
# Set-up: scale not given: in the data most compounds retested in dose-response had high values
# Conditions: 5 µM
row,SMILES,Percent Effect [%]
1,Cc1[nH]ccc1C(=O)N1CCN(C)C2(CCC(=O)N(C)CC2)C1 (stereo not given),98.32
2,CCCNC(=O)CCNC(=O)Cc1nc(-c2ccco2)oc1C,-2.58
3,COc1ccc(CNC(=O)CCSCc2csc(C)n2)cn1,99.67
4,CC(C)c1ccc(CC2(C)Cc3cc(CC(=O)O)ccc3O2)cc1 (stereo not given),103.5
5,COc1ccc(NC(=O)Cn2nc(C)c(C)cc2=O)cc1,-2.265
6,CN(C)CCN1CCOCC2(CCCN(C(=O)Cc3ccccc3)C2)C1.O=C(O)C(F)(F)F.O=C(O)C(F)(F)F (stereo not given),-11.48
7,CCc1csc(C2CCCN(C(=O)c3ccccn3)C2)n1 (stereo not given),106.7
8,O=C(c1cccnc1)N1CCCC(Cc2nccs2)C1 (stereo not given),104.8
9,Cc1ccc(CNC2(Cc3cc(C(C)(C)O)on3)COC2)o1,-11.3
10,Cc1csc(C2(NC(=O)NCCN3CCOCC3)CCC2)n1,-15.32
11,c1ccc(CNC[C@H]2Cn3ccnc3CO2)cc1,-10.94
12,O=C(NCCc1ccccc1)NCCN1CCC(c2cccs2)CC1,129.5
13,Cn1ccc2ccc(C(=O)N3CCN(C(=O)N4CCOCC4)CC3)cc21,0.8109
14,O=C(Cn1ccc2sccc2c1=O)NCc1ccc2c(c1)OCO2,0.2723
15,O=C1O[C@@H]2CN(Cc3ccncc3)C[C@@H]2N1CCCN1CCOCC1,-10.63
16,Cc1ccsc1C(=O)N1CCn2cnc(COCC3CC3)c2C1,0.0867
17,Cc1ccc(Oc2ncccc2CNC(=O)NC2CCCCC2)cn1,-14.6
18,COCc1noc(CN2C(=O)OC[C@@H]2C(C)C)n1,-2.73
19,Cc1ccc(C(=O)N2CC[C@@H]3[C@H]2CCC(=O)N3CCN(C)C)cn1.O=C(O)C(F)(F)F.O=C(O)C(F)(F)F,19.11
20,CCN1CCC(CC(=O)NCC(O)c2ccc3ccccc3c2)CC1 (stereo not given),-0.749
21,CC1CCN(S(=O)(=O)N2CCC(Oc3cnccn3)CC2)CC1,109.5
22,CN(CC(=O)N(C)C1CC1)C1CCN(c2ccc(Cl)cc2)CC1,-1.318
23,CN1CCC(N2CCC[C@H]2c2nc(-c3cncnc3N)no2)CC1,-6.986
24,CCC[C@H]1CN(CCS(C)(=O)=O)C[C@@H]1NC(=O)c1ccccn1,20.97
25,Cc1cccc(CNC2(CCO)CCOCC2)c1C,-7.231

row,SMILES,Percent Effect [%]
1,O=C(Nc1cccnc1)c1noc2c1CN(S(=O)(=O)C1CC1)CC2,3.652
2,Cc1cnc(C(=O)N2CCCCC2c2nc(C)cs2)cn1 (stereo not given),81.82
3,CS(=O)(=O)NC[C@H]1OC[C@@H]2CCN(C(=O)c3cccnc3)C[C@@H]21,-2.955
4,Cc1ccc(NC2CCN(C(=O)CN(C)C3CC3)CC2)nn1,-0.8726
5,CCN1C(=O)CCCC12CCCN(C(=O)c1ccoc1)C2 (stereo not given),-0.6496
6,CC(=O)N1CCC(NS(=O)(=O)c2cccnc2)CC1,4.265
7,CC(C)(C)C(=O)NCCC(=O)NCCc1ccn(-c2ccccc2)n1,101.3
8,Cc1noc(C)c1CNCC1Cn2nncc2CO1.O=C(O)C(F)(F)F (stereo not given),106
9,COCC(=O)N1CCCN(C(=O)C2Cc3ccccc3CN2C)CC1 (stereo not given),-0.0278
10,CCCc1ccc(CN2CCN(C(=O)NCC)[C@H]3CS(=O)(=O)C[C@H]32)o1,-11.9
11,CC[C@@]1(O)CCN(C(=O)c2ccsc2)C[C@H]1O,-12.48
12,CCCc1cncnc1N1CCC(NCCc2nc(O)cc(O)n2)CC1,12.44
13,COCCN(C)C(=O)c1nc2c(s1)CCCN2C,4.068
14,Cc1cc(C(=O)N2CCCC2)ccc1NS(C)(=O)=O,-1.573
15,CCn1c(CC2CCN(C(=O)C3CCOC3)CC2)nn(C)c1=O (stereo not given),3.513
16,COc1ccc(CN(C)[C@@H]2CN(C(=O)c3cncs3)C[C@H]2O)cc1,107.9
17,CSCc1cc(F)ccc1CNCc1ncc[nH]1,108.7
18,CC(C)c1cc2c(O)nc(CSCC(=O)NCc3ccncc3)nc2s1,17.11
19,O=C(c1cscn1)N1C[C@H]2CN(Cc3nccs3)C[C@H]2C1,-12.17
20,CCN1CCN(C(=O)NCc2cccc(-c3cnn(C)c3)c2)CC1,-0.06636
21,CCOC1CCN(CC(=O)Nc2oc(C)c3c(C)n[nH]c(=O)c23)CC1,-5.173
22,NC(=O)C1CCN(C(=O)c2cccn2Cc2cccs2)CC1,117.1
23,CS(=O)(=O)NCC1CCCCN1C(=O)c1ccc(Br)s1 (stereo not given),-1.817
24,COCCCN(Cc1ccncc1)c1cc(C)ncn1,0.1133
25,COCCN(Cc1cnn(C)c1)C(=O)C1COc2c(cccc2OC)C1 (stereo not given),-6.746

row,SMILES,Percent Effect [%]
1,Cc1nn(C)c(N(C)C)c1CNCC(O)c1ccccc1 (stereo not given),-19.87
2,Cc1[nH]ncc1CCCNC(=O)N1CCN2CCCCC2C1 (stereo not given),-2.363
3,Cn1cc(C(=O)NCC2CCN(C(=O)NC3CCCCC3)CC2)cn1,90.75
4,Cc1cccc(C)c1OCCC(=O)N1CCC(c2nncn2C)CC1,0.8719
5,CCC(CO)N(Cc1ccncc1)Cc1c[nH]nc1-c1ccc(F)cc1 (stereo not given),-8.532
6,CNC(=O)c1cc2c(nc1N(C)C)CCN(c1ncccn1)CC2.O=C(O)C(F)(F)F,100.6
7,O=C(CS(=O)(=O)C1CCCC1)NC(c1ccc(F)cc1)C1CC1 (stereo not given),106.7
8,O=C(NC1CC1)[C@H]1[C@@H]2CN(Cc3ccc(-c4ccn[nH]4)s3)C[C@@H]21,-3.84
9,O=C1CO[C@H]2CN(Cc3ccc(F)c(F)c3)C[C@H]2N1,-16.97
10,COc1cccc(CNC2CCCOc3cc(C)ccc32)n1 (stereo not given),-12.28
11,Cn1cc(C(=O)N2CCN(c3ccc(F)cc3)CC2)ccc1=O,27.16
12,COc1cccc2c1OCCCN(Cc1ccc(C(N)=O)c(=O)[nH]1)C2,-4.223
13,COc1cccc2c1OCCCN(c1nc(C)nc3c1CCNCC3)C2,-7.329
14,O=C(CN1CCCC(c2ccn[nH]2)C1)Nc1nncs1 (stereo not given),12
15,COC1CCCN(C(=O)Nc2nc(C)n(C)n2)C1 (stereo not given),-6.454
16,CC(C)(C)c1c[nH]c([C@@H]2COCCN2C2CCOCC2)n1,1.318
17,CC(C)NS(=O)(=O)c1cc(C(=O)O)cc(-c2ccccc2CN(C)C)c1,9.283
18,CO[C@H]1CCN(S(=O)(=O)c2cccs2)[C@H]1Cc1ccncc1,-16.22
19,Cn1cc(NC(=O)NCc2ccsc2)ccc1=O,-5.862
20,CC(NC(=O)Nc1ccc(OC2CCCC2)cc1)c1nc[nH]n1 (stereo not given),4.793
21,O=C1CO[C@@H]2CN(S(=O)(=O)c3ccc(F)cc3)C[C@H]2N1,87.78
22,COc1c(F)cc(CN2CCCC3(CC2)CNC(=O)O3)cc1Cl (stereo not given),-2.576
23,O=C(O)C(F)(F)F.O=C(c1ccncc1)N1CCOC2(COCCN(c3cncnc3)C2)C1 (stereo not given),-8.943
24,CCOc1ncccc1NC(=O)NC1CCN(C(=O)C2CC2)CC1,105.1
25,CCCc1nnc(NC(=O)N2CCCC(NC(C)=O)C2)s1 (stereo not given),-6.221

row,SMILES,Percent Effect [%]
1,O=C(c1ccc[nH]1)N1CCC2(CC1)C(=O)Nc1ccccc12,-2.806
2,COc1ccc(Cn2c(C3CCNCC3)cc3cccnc32)cc1.Cl,109.4
3,CC(C)NC(=O)c1ccc2c(c1)nc1n2CCN(Cc2ccccc2)C1,112.9
4,COC(=O)CCN1CCC(NC(=O)OC(C)(C)C)CC1,-7.075
5,NC(=O)CC1CCN(c2cncc(OCc3ccccc3)n2)CC1,92.73
6,Cc1cc(=O)c(C(=O)N2CCN(C)c3ccccc3C2)c[nH]1,106.1
7,N#Cc1cccnc1NCc1cccc(C(=O)NCC2CCCCO2)c1 (stereo not given),-17.65
8,CCOCc1nc2c(c(NC(CC)c3ccncc3)n1)CCNCC2 (stereo not given),-23.76
9,COc1ncccc1CN1CC[C@@]2(O)CCN(C(=O)C3CCC3)C[C@H]2C1,6.817
10,CCc1noc(C(C)N2CCN(Cc3noc(C4CC4)n3)CC2)n1 (stereo not given),3.435
11,COc1ccccc1[C@@H]1CN(C(=O)c2csc(C)n2)C[C@H]1C(=O)O,-8.955
12,CN(C)CCn1c2c(ccc1=O)CCN(Cc1cnn(C)c1)CC2.O=C(O)C(F)(F)F.O=C(O)C(F)(F)F,120.7
13,COc1cccc2c1N(C(=O)c1ccc(C)nc1)CCC2,2.178
14,COc1c(C(=O)N2CCOCC2)cnc2c1c(C)nn2C,129.8
15,CCN(C)c1ncnc2c1CCN(C(=O)c1ccc(C)o1)CC2,16.8
16,CC(C)(C)OC(=O)N1CCCCC(NC(=O)CCc2cccnc2)C1 (stereo not given),15.24
17,COc1ccc(CN2CCCC2)cc1Oc1cccc(C#N)n1,4.454
18,Cc1cccc(CN2CCCC(O)(CNCc3cccc(F)c3)C2=O)c1 (stereo not given),-1.044
19,O=C(CN1CCC2(CCCN(CCO)C2=O)C1)NCCc1ccccc1 (stereo not given),3.055
20,CC(C)(O)CN1CCN(C(=O)c2cccnc2O)CC1,-5.606
21,CCc1nnc(Nc2cccc(C3CCN(CCO)CC3)n2)s1,-9.2
22,COc1nc2c(cc1C(=O)N1C[C@H](N)C[C@H]1C(=O)NC(C)C)CCC2,-26.43
23,CN(Cc1cccnc1)CC1CNCc2nccn2C1 (stereo not given),-0.6774
24,CC(=O)NCc1noc2c1CN(Cc1ccsc1)CC2,-0.8794
25,c1ccc(O[C@H]2COCCN(Cc3cccc4c3OCO4)C2)cc1,-7.306
